Data on four compounds can be found in PubChem BioAssay (EPA / NIEHS).

Test [1] in a line: ATG_CRE_CIS: Attagene CIS-FACTORIAL HepG2 Assay for human cAMP Responsive Element (CRE) binding protein 3 (AID 2282926). The following applies: HepG2 CRE cis-reporter, Attagene multiplexed mRNA; actives raise or lower the signal. In outline: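 Endogenous transcription factor activity read via CRE-regulated reporter transcripts in transfected HepG2 cells. After 24 h exposure, RNA was reverse-transcribed, amplified, fluorescently labelled and sized by capillary electrophoresis; gain or loss fitted against DMSO.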

In test [2] the target is CCAAT/enhancer-binding protein beta (Homo sapiens) (UniProt P17676). Briefly: ATG_C_EBP_CIS: Attagene CIS-FACTORIAL HepG2 Assay for human CCAAT/Enhancer Binding Protein (C/EBP) beta (AID 2282927). The following applies: HepG2 Attagene cis-factorial transcription factor reporter; actives raise or lower the signal. The method, boiled down:
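Endogenous transcription factor activity in human liver HepG2 cells is inferred from induction of a CEBPB-linked reporter mRNA. Exposure lasts 24 h; activity is fitted in both directions relative to DMSO.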

A short description of test [3]: ATG_CMV_CIS: Attagene CIS-FACTORIAL HepG2 Assay for human CMV (Internal Marker) (AID 2282928).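 Note: endpoint acts as a background internal control marker rather than a target.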 The following applies: HepG2 CMV promoter reporter, transcription factor profiling; actives raise or lower the signal. In outline: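 Readout: fluorescent reporter cDNA fragments separated by capillary electrophoresis after RT-PCR and HpaI cut. Cells: HepG2 carrying transfected cis-promoter reporter constructs, dosed 24 h. Endpoint serves as background internal-marker control, fit bidirectionally versus DMSO.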

Test [4] in a line: ATG_AP_1_CIS: Attagene CIS-FACTORIAL HepG2 Assay for human Activator Protein 1 (AP-1) (AID 2282931). The following applies: HepG2 Attagene cis-factorial AP-1 reporter mRNA; actives raise or lower the signal. The method, boiled down: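 Reporter transcripts were measured 24 h after dosing by RT-PCR and capillary electrophoresis of fluorescent fragments. Cells: HepG2 carrying transfected cis-regulated reporter constructs reading endogenous factor activity. Gain or loss fitted against DMSO.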

Test [5] in a line: ATG_AP_2_CIS: Attagene CIS-FACTORIAL HepG2 Assay for human Activator Protein 2 (AP-2) (AID 2282932). The following applies: HepG2 AP-2 cis-reporter, Attagene transcription factor profiling; actives raise or lower the signal. In outline: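 Transiently transfected HepG2 cells are exposed to chemical for 24 h. Reporter transcripts are then measured as fluorescence following RT-PCR and capillary separation, and gain- or loss-of-signal is fitted relative to DMSO.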

Test [6] can be described thus: ATG_BRE_CIS: Attagene CIS-FACTORIAL HepG2 Assay for human Bone Morphogenetic Protein (BMP) Response Element (BRE) (AID 2282933). The following applies: HepG2 BMP response element reporter, Attagene transcription factor profiling; actives raise or lower the signal. The method, boiled down: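 Endogenous transcription factor activity read in transiently transfected HepG2 cells after 24 h chemical exposure. Bidirectional curve fitting against DMSO; readout is reporter transcript level by RT-PCR with capillary electrophoresis of labelled products.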

In test [7] the target is Transcription factor E2F1 (Homo sapiens) (UniProt Q01094). Put plainly: ATG_E2F_CIS: Attagene CIS-FACTORIAL HepG2 Assay for human E2F Transcription Factor 1 (AID 2282935). The following applies: HepG2 Attagene cis-reporter, E2F reporter RNA transcripts; actives raise or lower the signal. In outline:
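Fluorescent RT-PCR products, digested with HpaI for 2 h at 37 C, are separated by capillary electrophoresis. Source RNA comes from transfected HepG2 cultures treated for 24 h.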

Test [8] can be described thus: ATG_E_Box_CIS: Attagene CIS-FACTORIAL HepG2 Assay for human Enhancer Box (E-box) (AID 2282936). To be noted: HepG2 E-box cis-reporter transcription, actives raise or lower the signal. In outline:
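Fluorescent reporter fragments separated by capillary electrophoresis gave the signal; mRNA came from HepG2 cells transfected with cis-element reporters and treated 24 h. Curves fitted bidirectionally relative to DMSO controls.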

Test [9] is described as follows: ATG_M_61_CIS: Attagene CIS-FACTORIAL HepG2 Assay for M61 Transcription Factor (Internal Marker) (AID 2282937). To be noted: HepG2 Attagene CIS-FACTORIAL M61 internal marker reporter; actives raise or lower the signal. The method, boiled down: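 Readout: fluorescent reporter mRNA fragments resolved by capillary electrophoresis after RT-PCR. Transiently transfected human HepG2 cells carried MRTU constructs reporting endogenous TF activity; 24 h chemical exposure; gain or loss of signal fitted relative to DMSO.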

Test [10] is described as follows: ATG_EGR_CIS: Attagene CIS-FACTORIAL HepG2 Assay for human Early Growth Response 1 (EGR1) (AID 2282938). To be noted: HepG2 Attagene CIS-FACTORIAL EGR reporter mRNA; actives raise or lower the signal. In outline: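 Read-out: fluorescent reporter-mRNA fragments resolved by capillary electrophoresis after RT-PCR, 24 h post-dose in transiently transfected HepG2. Endogenous transcription-factor activity reported via cis-element-regulated reporter units; gain or loss fitted relative to DMSO.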

Test [11] is described as follows: ATG_M_19_CIS: Attagene CIS-FACTORIAL HepG2 Assay for M19 Transcription Factor (Internal Marker) (AID 2282939). The following applies: HepG2 Attagene CIS-FACTORIAL M19 internal marker reporter; actives raise or lower the signal. In outline: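 Internal marker readout, fitted in both directions against DMSO, from HepG2 cells carrying transfected cis-element reporter constructs; RT-PCR and capillary electrophoresis of reporter mRNA after 24 h exposure.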

Test [12] in a line: ATG_GATA_CIS: Attagene CIS-FACTORIAL HepG2 Assay for human GATA Binding Protein (AID 2282944). The following applies: HepG2 GATA cis-element reporter, Attagene multiplex mRNA; actives raise or lower the signal. The method, boiled down:
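Reporter transcripts from a GATA cis-regulated unit, among multiplexed reporters in transfected HepG2 cells, were measured by RT-PCR with capillary electrophoresis after 24 h dosing. Induction or loss scored relative to DMSO.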

A short description of test [13]: ATG_GLI_CIS: Attagene CIS-FACTORIAL HepG2 Assay for human Zinc Finger Protein GLI1 (AID 2282945). To be noted: HepG2, Attagene cis-factorial reporter mRNA, GLI element; actives raise or lower the signal. The method, boiled down: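 Bidirectional curve fits relative to DMSO, using reporter mRNA levels from RT-PCR plus capillary electrophoresis. Cells were HepG2 transiently carrying cis-regulated reporter constructs, harvested 24 h after dosing.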

The nature of test [14]: ATG_ISRE_CIS: Attagene CIS-FACTORIAL HepG2 Assay for human Interferon Regulatory Factor 1 (IRF1) binding to an Interferon-Stimulated Response Element (ISRE) (AID 2282948). To be noted: HepG2 ISRE cis-reporter (Attagene), mRNA transcription readout; actives raise or lower the signal. In outline: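 Read-out: fluorescent RT-PCR products resolved by capillary electrophoresis, reporting endogenous transcription factor activity via ISRE-driven reporter mRNA in transfected HepG2 cells dosed for 24 h; gain or loss fitted relative to DMSO.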

Test [15] is described as follows: ATG_M_32_CIS: Attagene CIS-FACTORIAL HepG2 Assay for M32 Transcription Factor (Internal Marker) (AID 2282949).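 Note: background control marker of the multiplexed CIS panel rather than a real target.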 The following applies: HepG2 Attagene cis-factorial M32 reporter, mRNA; actives raise or lower the signal. The method, boiled down:
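Transient MRTU transfection of HepG2; 24 h compound treatment; TriZol RNA, oligo(dT) RT, reporter PCR, 6-FAM primer extension, HpaI cut, CE. Gain/loss of signal vs DMSO.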

A short description of test [16]: ATG_MRE_CIS: Attagene CIS-FACTORIAL HepG2 Assay for human Metal Responsive Element (MRE) (AID 2282954). The following applies: HepG2 MRE cis-reporter transcription, Attagene multiplex; actives raise or lower the signal. In outline: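 Multiplexed cis-reporter assay in human HepG2 liver cells, 24 h incubation with test chemical. Reporter transcripts measured by RT-PCR and capillary electrophoresis; values from bidirectional curve fitting versus DMSO.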

Test [17] addresses Paired box protein Pax-6 (Homo sapiens) (UniProt P26367). Briefly: ATG_Pax6_CIS: Attagene CIS-FACTORIAL HepG2 Assay for human Paired Box 6 (PAX6) (AID 2282956). The following applies: HepG2 CIS-FACTORIAL PAX6 reporter transcription, RNA readout; actives raise or lower the signal. The method, boiled down: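 Readout: reporter transcript fluorescence after RT-PCR and capillary electrophoresis. Cells: HepG2, transiently transfected with cis-regulated MRTUs. Exposure 24 h. Gain or loss of signal fitted bidirectionally relative to DMSO.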

Test [18] can be described thus: ATG_PXRE_CIS: Attagene CIS-FACTORIAL HepG2 Assay for human Pregnane X Receptor Element (PXRE) (AID 2282957). To be noted: HepG2 Attagene CIS-FACTORIAL PXRE reporter, mRNA; actives raise or lower the signal. In outline: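 Reporter transcripts under endogenous PXR-responsive cis-regulation quantified from total RNA of transfected HepG2 cells 24 h post-dosing, via RT-PCR with fluorescent primer extension and capillary electrophoresis. Gain or loss of signal fitted against DMSO baseline.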

For test [19], the target named is Transcription factor Sp1 (Homo sapiens) (UniProt P08047). Put plainly: ATG_Sp1_CIS: Attagene CIS-FACTORIAL HepG2 Assay for human Specificity Protein 1 (Sp1) (AID 2282961). To be noted: HepG2 Sp1 cis-reporter transcription, actives raise or lower the signal. The method, boiled down:
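Read-out: fluorescence of 6-FAM-labeled, HpaI-digested RT-PCR products separated by capillary electrophoresis. HepG2 cells carried transfected cis-element reporter units and were exposed to chemicals for 24 h; gain or loss of signal fitted relative to DMSO.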

The target of test [20] is Signal transducer and activator of transcription 3 (Homo sapiens) (UniProt P40763). Briefly: ATG_STAT3_CIS: Attagene CIS-FACTORIAL HepG2 Assay for human Signal Transducer and Activator of Transcription 3 (STAT3) (AID 2282963). To be noted: HepG2, Attagene cis-factorial STAT3 reporter transcription; actives raise or lower the signal. In outline:
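Cis-factorial format: endogenous transcription factors in HepG2 drive transfected reporter units. After 24 h treatment, reporter RNA was reverse-transcribed, amplified, FAM-labelled and HpaI-digested before CE analysis; activity scored in both directions against DMSO.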

Molecules are shown by their SMILES. Calls of active or inactive are those of the source. Rule for the calls: active = hit-call score of the fitted dose curve at least 0.9, where 1 is the maximum; inactive = score below 0.9.

Chain of Paired box protein Pax-6 (Homo sapiens) (P26367 whole entry, looked up): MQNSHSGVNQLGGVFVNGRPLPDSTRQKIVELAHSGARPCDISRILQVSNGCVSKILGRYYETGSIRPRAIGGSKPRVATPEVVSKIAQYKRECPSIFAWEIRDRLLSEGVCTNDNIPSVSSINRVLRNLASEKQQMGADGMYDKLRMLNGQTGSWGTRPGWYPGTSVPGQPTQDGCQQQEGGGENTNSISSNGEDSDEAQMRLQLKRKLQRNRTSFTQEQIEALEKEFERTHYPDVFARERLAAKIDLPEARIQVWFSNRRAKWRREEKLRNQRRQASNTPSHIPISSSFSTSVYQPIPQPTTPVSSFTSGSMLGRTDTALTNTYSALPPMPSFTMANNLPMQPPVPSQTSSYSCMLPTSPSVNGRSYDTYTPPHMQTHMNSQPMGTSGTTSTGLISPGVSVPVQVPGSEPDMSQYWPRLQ
Chain of Signal transducer and activator of transcription 3 (Homo sapiens) (P40763 whole entry, looked up): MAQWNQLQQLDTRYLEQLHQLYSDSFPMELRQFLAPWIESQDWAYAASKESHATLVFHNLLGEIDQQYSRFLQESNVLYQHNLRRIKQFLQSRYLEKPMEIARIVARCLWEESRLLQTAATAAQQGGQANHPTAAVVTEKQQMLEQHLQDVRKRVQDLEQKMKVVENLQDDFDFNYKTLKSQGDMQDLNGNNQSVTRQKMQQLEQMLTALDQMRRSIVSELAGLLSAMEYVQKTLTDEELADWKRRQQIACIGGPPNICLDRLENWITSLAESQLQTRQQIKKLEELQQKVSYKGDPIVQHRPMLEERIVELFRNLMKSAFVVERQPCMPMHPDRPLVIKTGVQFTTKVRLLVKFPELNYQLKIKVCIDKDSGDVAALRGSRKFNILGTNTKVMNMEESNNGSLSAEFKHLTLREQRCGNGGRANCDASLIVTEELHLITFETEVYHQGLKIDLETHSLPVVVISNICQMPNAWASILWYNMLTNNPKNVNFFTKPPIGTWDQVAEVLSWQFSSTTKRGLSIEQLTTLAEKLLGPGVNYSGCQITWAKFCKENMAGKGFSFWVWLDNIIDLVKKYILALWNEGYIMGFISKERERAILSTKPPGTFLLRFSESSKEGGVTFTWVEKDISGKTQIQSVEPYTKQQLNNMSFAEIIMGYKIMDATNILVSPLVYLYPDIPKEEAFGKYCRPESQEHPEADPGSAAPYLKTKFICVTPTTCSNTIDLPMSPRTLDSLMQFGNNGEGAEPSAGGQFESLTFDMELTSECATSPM
Chain of Transcription factor E2F1 (Homo sapiens) (Q01094 whole entry, looked up): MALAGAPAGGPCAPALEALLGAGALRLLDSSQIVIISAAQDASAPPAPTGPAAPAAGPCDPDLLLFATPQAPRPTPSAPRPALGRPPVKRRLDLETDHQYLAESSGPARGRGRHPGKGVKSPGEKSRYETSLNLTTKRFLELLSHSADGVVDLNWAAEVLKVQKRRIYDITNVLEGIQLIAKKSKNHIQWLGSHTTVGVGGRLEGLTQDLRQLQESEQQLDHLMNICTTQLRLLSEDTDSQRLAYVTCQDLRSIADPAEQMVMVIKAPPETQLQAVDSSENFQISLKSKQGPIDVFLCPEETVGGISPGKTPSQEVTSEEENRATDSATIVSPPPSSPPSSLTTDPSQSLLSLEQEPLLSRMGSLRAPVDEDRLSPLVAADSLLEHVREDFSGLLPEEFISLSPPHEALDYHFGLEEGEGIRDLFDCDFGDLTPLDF
Chain of CCAAT/enhancer-binding protein beta (Homo sapiens) (P17676 whole entry, looked up): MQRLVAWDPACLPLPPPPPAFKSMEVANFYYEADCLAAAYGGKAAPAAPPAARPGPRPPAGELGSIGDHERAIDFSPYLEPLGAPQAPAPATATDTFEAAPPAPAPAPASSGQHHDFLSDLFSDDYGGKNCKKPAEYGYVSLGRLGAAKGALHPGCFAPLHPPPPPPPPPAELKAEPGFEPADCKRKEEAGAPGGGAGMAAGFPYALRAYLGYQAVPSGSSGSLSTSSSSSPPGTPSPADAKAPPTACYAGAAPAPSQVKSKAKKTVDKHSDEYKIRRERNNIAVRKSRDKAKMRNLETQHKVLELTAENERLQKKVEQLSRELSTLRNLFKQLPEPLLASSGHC
Chain of Transcription factor Sp1 (Homo sapiens) (P08047 whole entry, looked up): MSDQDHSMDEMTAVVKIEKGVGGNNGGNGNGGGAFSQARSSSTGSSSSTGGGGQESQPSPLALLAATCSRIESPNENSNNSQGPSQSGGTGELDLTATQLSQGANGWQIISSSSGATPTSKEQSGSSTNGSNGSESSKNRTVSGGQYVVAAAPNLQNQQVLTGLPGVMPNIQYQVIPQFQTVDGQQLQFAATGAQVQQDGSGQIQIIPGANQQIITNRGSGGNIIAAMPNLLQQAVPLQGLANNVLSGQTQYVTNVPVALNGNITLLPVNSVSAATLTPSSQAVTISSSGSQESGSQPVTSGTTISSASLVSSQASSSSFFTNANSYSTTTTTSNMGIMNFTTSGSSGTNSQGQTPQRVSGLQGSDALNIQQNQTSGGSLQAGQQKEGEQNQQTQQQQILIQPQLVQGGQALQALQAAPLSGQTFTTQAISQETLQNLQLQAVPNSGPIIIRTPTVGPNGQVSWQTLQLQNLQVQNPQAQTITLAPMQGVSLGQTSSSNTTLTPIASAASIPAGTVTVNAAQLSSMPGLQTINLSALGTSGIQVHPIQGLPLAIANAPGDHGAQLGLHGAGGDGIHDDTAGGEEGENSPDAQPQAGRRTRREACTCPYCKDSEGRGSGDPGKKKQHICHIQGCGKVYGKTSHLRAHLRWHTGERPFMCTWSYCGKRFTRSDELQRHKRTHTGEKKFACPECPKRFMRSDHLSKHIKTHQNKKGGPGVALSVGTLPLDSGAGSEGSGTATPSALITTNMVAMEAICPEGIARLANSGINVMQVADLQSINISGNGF

For the compound `F[B-](F)(F)F`, the outcome in test [1], in test [2], in test [3], in test [4], in test [5] and in test [6] was inactive. The compound was classed as inactive in test [7], in test [8], in test [9], in [10], in [11] and in test [12]. The compound was classed as inactive in test [13], in [14], in [15], in test [16], in test [17] and in test [18]. In addition, the call in test [19] and in test [20] was inactive.

Regarding `CCCCCCCCCCCCCC`, the outcome in test [1], in [2], in [3], in test [4], in test [5] and in test [6] was inactive. The result in [7], in test [8], in [9], in [10], in test [11] and in [12] was inactive. The outcome in [13], in [14], in [15], in test [16], in [17] and in [18] was inactive. In addition, the call in [19] and in [20] was inactive.

One may read the AC50 as the midpoint of the concentration-response curve, whichever way the signal moves. On to `Oc1ccc(Cl)cc1C1CCCC1`, for which the AC50 in test [1] was 33.4 µM (active); in [6] it was 56.6 µM (active); in [10], 54.7 µM (active); in test [12] it was 33.4 µM (active); in test [13] it was 43.1 µM (active); in test [14], 57.3 µM (active). Besides, the AC50 in test [16] was 53 µM (active); in [17] it was 62.4 µM (active); in test [18], 7.76 µM (active); in [19], 33.4 µM (active). Besides, the outcome in test [2], in test [3], in test [4], in test [5], in test [7] and in [8] was inactive. Besides, the call in test [9], in [11], in test [15] and in [20] was inactive.

In the case of `CCCC(=O)OC/C=C(\C)CCC=C(C)C`, the result in test [1], in [2], in test [3], in test [4], in test [5] and in test [6] was inactive. The compound was called inactive in test [7], in test [8], in [9], in [10], in test [11] and in test [12]. In addition, the compound was classed as inactive in [13], in test [14], in test [15], in test [16], in test [17] and in [19]. For the same compound, in test [20], the compound was called inactive. In [18], the half-maximal activity concentration (AC50) is 22.7 µM (active).
